12-hLO inh: qHTS Assay for Inhibitors of 12-hLO (12-human lipoxygenase) | purified 12-hLO, xylenol orange hydroperoxide absorbance | Potency, µM (titrated, usually from 57.1 µM), most hits filed as inhibitors | Polyunsaturated fatty acid lipoxygenase ALOX12 (Homo sapiens), P18054 | 150,000 compounds, 0.12% hits | AID 1452, 2008; also: nearly all actives have a fitted effect of over 55% in size
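Lipoxygenase turnover measured by absorbance at 573 and 405 nm after Fe-XO development. Human 12hLO 150 nM, arachidonate 40 uM, pH 7.0 Hepes buffer with detergent; 15 min compound preincubation, 30 min reaction.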
p53ts 32C tox: qHTS Screen for Compounds that Selectively Target Cancer Cells with p53 Mutations: Cytotoxicity of p53ts Cells at the Permissive Temperature; AID 924, 2007; 130,000 compounds, 0.93% hits; Potency, µM (highest dose often 46.1 µM), hits mostly cytotoxic; H1299-p53A138V at 32C, ATP luminescence viability, 24 h; also: nearly all actives have a fitted effect of over 55% in size
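H1299-p53 A138V cells (temperature-sensitive p53) exposed 24 h to up to 46 uM compound at 32C, where p53 is wild-type in conformation. Viability read as ATP luminescence and normalised to DMSO and 100 uM tamoxifen. AC50 fitted with the Hill equation.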
p53ts 39C kill: qHTS Screen for Compounds that Selectively Target Cancer Cells with p53 Mutations: Cytotoxicity of p53ts Cells at the Nonpermissive Temperature; H1299-p53A138V viability at 39C, ATP luminescence, 24 h; 130,000 compounds, 1.5% hits; Potency, µM (doses to about 46.1 µM), usual class: cytotoxic; AID 902, 2007; also: nearly all actives have a fitted effect of over 55% in size
HPGD block: qHTS Assay for Inhibitors of HPGD (15-Hydroxyprostaglandin Dehydrogenase) | 15-hydroxyprostaglandin dehydrogenase [NAD(+)] (Homo sapiens), P15428 | purified HPGD, NADH fluorescence kinetic, PGE2 substrate | Potency, µM, hits mostly inhibitors | 150,000 compounds, 4.3% hits | AID 894, 2007; active = well fitted inhibition curve with a large enough effect, not every such curve was filed as active; inconclusive = small, poorly fitted or top-dose-only effect, or another doubt; inactive = no such curve, though single readings can be large or run the other way
Target sequence (P15428 whole entry, looked up): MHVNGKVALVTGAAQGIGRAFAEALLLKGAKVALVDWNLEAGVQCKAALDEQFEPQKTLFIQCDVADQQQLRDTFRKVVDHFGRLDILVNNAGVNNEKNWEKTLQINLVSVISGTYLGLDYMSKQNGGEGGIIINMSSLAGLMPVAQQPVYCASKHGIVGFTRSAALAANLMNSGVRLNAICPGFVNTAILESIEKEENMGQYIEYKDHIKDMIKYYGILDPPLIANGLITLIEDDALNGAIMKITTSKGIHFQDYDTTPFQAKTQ
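NADH formation kinetics: reaction with 30 uM PGE2 and 1 mM NAD+ (final), 20 nM enzyme, Tris-HCl pH 8 with Tween 20, after 15 min compound preincubation at room temperature. Fluorescence change, last versus first of five reads.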
A number is an active result; – = inactive; ? = inconclusive; · = no result shown; [ ] = another dose, or the depositor's remark. Shown are actives, neighbours in structure and some others; about 4.4% of the full set was active somewhere. Unless noted, calls follow the shape of the dose curve; as a rule, active = well fitted curve in the direction sought with a large enough effect; inconclusive = small, poorly fitted or top-dose-only effect, or another doubt; inactive = no such curve, though single readings can be large; an effect the other way counts as inactive or inconclusive.

SMILES	12-hLO inh	p53ts 32C tox	p53ts 39C kill	HPGD block
CC(C)COc1ccc(C(=O)Nc2ccc(SC(F)F)cc2)cc1	–	·	·	–
COC(=O)c1c(NC(=O)c2ccc(C)o2)sc2c1CCCCC2	–	–	–	?
NS(=O)(=O)c1cccc2c1c([N+](=O)[O-])cc1[nH]c(=O)c(=O)[nH]c12	–	–	–	16µM
O=c1cc(N2CCN(c3ccc(F)cc3)CC2)[nH]c(=O)n1-c1ccc(Br)cc1	·	–	–	·
O=C(/C=C\C=C/c1ccc2c(c1)OCO2)N1CCCCC1	–	?	?	10µM
CC(C)(C)C(=O)Nc1c(C(=O)N2CCN(c3ccc(F)cc3)CC2)oc2ccccc12	·	–	–	·
Cc1cc(OC(=O)c2ccccc2Br)cc(=O)n1C	–	·	·	13µM
COc1ccc2c(c1OC)C(Cc1ccccc1)N1CCc3cc4c(cc3C1C2)OCO4 (stereo not drawn)	–	–	–	?
CC(=O)Nc1cccc(-c2nnc(SCC(=O)c3cc([N+](=O)[O-])ccc3Cl)o2)c1	·	?	13µM	·
O=c1oc2ccccc2cc1-c1cn2cc(Cc3cc(Cl)ccc3Cl)sc2n1	·	–	–	·
CCCCSCCCNC(=O)c1cn(C)c2ccc(S(=O)(=O)N3CCCCC3)cc2c1=O	·	–	–	·
Cc1ccc(NC(=O)N2CCc3c(sc4c3CCCC4)C2c2ccccc2)cc1F (stereo not drawn)	·	–	–	·
Cc1n[nH]c(C)c1C(=O)CC1(O)C(=O)N(Cc2ccccc2)c2ccc(Br)cc21 (stereo not drawn)	–	·	·	–
O=C(c1ccccc1)N1CCN(S(=O)(=O)N2CCCCC2)CC1	–	–	–	–
CCC1CCCCN1C(=O)CSc1nnc(-c2ccc(OC)c(OC)c2)o1 (stereo not drawn)	·	–	–	·
CCOc1cccc(C(=O)c2ccc(O)c(O)c2O)c1	?	–	–	16µM
Cc1nc2cc(C(=O)O)ccc2n1-c1ccc(C(C)C)cc1	·	–	–	·
COc1ccccc1NC(=S)NC(=O)/C=C/c1ccco1	?	·	·	28µM
Cc1ccc(C(=O)NC(=S)Nc2cccc(NC(=O)c3ccccc3Cl)c2)cc1[N+](=O)[O-]	?	·	·	–
O=C(NCc1ccc(Cl)cc1)C1CCN(c2nn3cc(-c4ccc(F)cc4)nc3s2)CC1	·	–	·	·
O=C(CCSCc1cccc(Cl)c1)NCCc1ccccc1	–	·	·	8.9µM
Cc1ccc(C(=O)Nc2sc3c(c2C(=O)O)CCCCC3)o1	–	7.9µM	6.3µM	14µM
O=C(O)CCCC(=O)Nc1ccc(Cl)c(Cl)c1	–	–	–	–
Cc1cnc(C(=O)Nc2cccc(-c3nnc4n3CCCCC4)c2)cn1	–	–	–	13µM
COc1ccc(C(=O)N/N=C/c2ccc(OC)c(CSc3ccccn3)c2)cc1	–	·	·	32µM
SMILES	12-hLO inh	p53ts 32C tox	p53ts 39C kill	HPGD block
CN(CC(=O)N1CCCCC1)S(=O)(=O)c1cccc2cccnc12	–	–	–	15.8µM
COc1ccc(-c2cn3c4c(sc3n2)CCCC4)cc1	–	6.3µM	5µM	–
O=c1[nH]n(-c2ccccc2)c(=O)c(Cl)c1Cl	–	·	·	–
Cc1nn(C)c2ncc(C(=O)c3cc(F)ccc3O)cc12	–	·	·	–
Cc1ccc(C)c(S(=O)(=O)NCc2ccc(C(=O)N3CCCCCC3)cc2)c1	–	·	·	7.1µM
Oc1ccc(C=Nc2ccc(N3CCOCC3)cc2)c(O)c1	–	–	–	–
CS(=O)(=O)N1CCc2cc(C(=O)N3CCOCC3)ccc21	–	–	–	–
CCCC[C@@H]1C[C@H]1[C@@H](NP(=O)(c1ccccc1)c1ccccc1)c1ccccc1OC	–	?	25µM	–
O=C(C1CCC(CNS(=O)(=O)c2cccs2)CC1)N1CCCCC1 (stereo not drawn)	–	–	–	3.2µM
CCOC(=O)c1cc(C)n(CC2CCC(C(=O)Nc3ccc(Cl)cc3)CC2)c1C (stereo not drawn)	·	–	–	·
COc1ccc(Nc2c3c(nc4ccc(NC(=O)/C=C/c5cccc(OC)c5OC)cc24)CCCC3)cc1OC	·	10µM	10µM	·
O=C(CCCn1c(=S)[nH]c2ccsc2c1=O)NCc1ccco1	–	–	–	–
CCOc1ccccc1NC(=O)Cn1cc(C(=O)c2ccc(Cl)cc2)c(=O)c2ccc(C)nc21	·	–	–	·
CCN(CC)CCn1c(=N)n(CCOc2ccccc2Cl)c2ccccc21	·	?	10µM	·
O=c1cc(C(F)(F)F)nc(-c2ccccc2)[nH]1	–	–	–	14µM
COc1cccc(-c2cncnc2NCc2cccs2)c1	·	–	–	·
NCCCCCCNS(=O)(=O)c1cccc2c(Cl)cccc12	–	–	31.6µM	–
Cc1csc(NC(=O)CCCSc2nc3ccccc3s2)n1	?	–	?	14.1µM
CC(C)(C)OC(=O)N1CCC(c2c(C(=O)NCc3ccc(F)cc3)cnn2-c2ccc(F)cc2)CC1	·	–	–	·
Cc1cccc(OC(=O)c2cc(-c3ccc4c(c3)OCCO4)on2)c1C	·	20µM	?	·
COC(=O)c1c(SCC(=O)Nc2cc(F)ccc2F)[nH]c2ccc(C)cc2c1=O	·	–	–	·
COc1cccc(C(=O)Oc2cc3c4c(c2)C(C)=CC(C)(C)N4C(=O)C3=O)c1	–	·	·	28µM
O=c1c(C(c2ccc(O)cc2)c2c(O)nc3n(c2=O)CCS3)c(O)nc2n1CCS2	–	·	·	13µM
Cc1c(Cl)cccc1NC(=O)Cn1cccc1	–	–	–	18µM
Nc1nc(SCCc2ccccc2)c2[nH]cnc2n1	–[11.4 µM]	–[9.22 µM]	–[9.22 µM]	?
SMILES	12-hLO inh	p53ts 32C tox	p53ts 39C kill	HPGD block
Cc1ccc2c(c1)C(c1ccc(F)cc1)N(C(=O)c1ccc(S(=O)(=O)N3CCCCC3)cc1)CC(=O)N2 (stereo not drawn)	·	–	–	·
CC(=O)Nc1ccc(S(=O)(=O)Nc2ccc([N+](=O)[O-])cc2)cc1	–	–	–	22µM
COc1ccc(S(=O)(=O)N(CC(=O)Nc2cccnc2)c2ccc(C)cc2)cc1OC	·	–	–	·
CCCc1cc(Nc2ccccc2OCC)n2ncnc2n1	–	·	·	7.1µM
CCc1ccc(-n2c(=O)c3c4c(sc3n(CC(=O)N3CCCCC3CC)c2=O)CCC4)cc1 (stereo not drawn)	·	–	–	·
COc1ccccc1CCNC(=O)c1ccc(C)o1	–	–	–	8.9µM
Cc1ccc(-n2ncc3c(NCC4CCCO4)ncnc32)c(C)c1 (stereo not drawn)	–	–	–	2.2µM
O=C(N/N=C/c1sc2ccccc2c1O)c1ccccc1	–	·	7.1µM	–
CC1CN(C(=O)N2CCC(C(=O)N3CCN(c4ccccc4)CC3)CC2)c2cc(Cl)ccc2O1 (stereo not drawn)	·	–	?	·
Cn1c(=O)c2c(nc(NCc3ccccc3)n2Cc2ccccc2)n(C)c1=O	·	–	–	·
CCCC[P+](CCCC)(CCCC)Cc1ccc(NC(=O)[C@@H](Cc2ccc3ccccc3c2)NC(=NC2CCCCC2)NC2CCCCC2)cc1	–	–	?	–
CC(=O)N1c2ccc(S(=O)(=O)NCC3CCC(C(=O)Nc4cc(C)ccc4C)CC3)cc2CC1C (stereo not drawn)	·	–	–	·

Screening data (PubChem)
